{"source": "PubChem BioAssay AID588814", "about": "(The Scripps Research Institute Molecular Screening Center, 2011)", "note": "In all, about 360,000 compounds went through this assay and about 1,200 (0.33%) were called active.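 The calls were made as follows: active = activation above the run's mean compound activation plus 3 SD (cut at about 16% in these data); inactive = the rest.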 The sample as a whole holds a higher share of actives than the screen did.", "data": [{"target": "Muscarinic acetylcholine receptor M1 (Homo sapiens) (UniProt P11229)", "sequence (P11229 whole entry, looked up)": "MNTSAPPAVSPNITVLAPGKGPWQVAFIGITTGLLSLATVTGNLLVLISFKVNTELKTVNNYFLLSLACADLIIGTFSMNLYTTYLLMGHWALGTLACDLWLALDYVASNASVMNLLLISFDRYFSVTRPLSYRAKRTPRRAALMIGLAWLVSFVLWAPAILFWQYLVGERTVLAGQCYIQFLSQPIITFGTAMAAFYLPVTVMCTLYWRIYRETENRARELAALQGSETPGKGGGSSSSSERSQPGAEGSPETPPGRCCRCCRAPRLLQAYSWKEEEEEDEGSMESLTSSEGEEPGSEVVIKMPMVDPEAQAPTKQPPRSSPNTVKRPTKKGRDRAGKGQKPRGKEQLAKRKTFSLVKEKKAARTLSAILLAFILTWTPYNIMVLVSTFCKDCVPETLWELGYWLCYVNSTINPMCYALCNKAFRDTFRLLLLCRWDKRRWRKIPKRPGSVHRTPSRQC", "experiment": "CHRM1 activation via calcium signal – Fluo-8 calcium fluorescence, CHO-K1 cells, HTS, primary screen (AID 588814);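 also: peak over basal fluorescence ratio within a 140 s kinetic read after compound addition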", "settings": "CHO-K1 hM1, Fluo-8 calcium fluorescence, agonist mode; at 3 µM; stronger effect = higher value; 0% DMSO, 100% acetylcholine EC100", "values": [{"molecule": "COc1ccc(C2(C)NC(=O)N(CC(=O)c3ccc4c(c3)OCO4)C2=O)cc1", "note": "(configuration not stated)", "activation": "10.2% (inactive)"}, {"molecule": "Cc1sc(NC(=O)C2=COCCO2)c(C#N)c1C", "activation": "-6.11% (inactive)"}, {"molecule": "COc1ccc(N/N=C2/CCCCC2=O)cc1", "activation": "-3.78% (inactive)"}, {"molecule": "Cc1ccccc1N/C(SCc1ccc(Cl)cc1)=C(/C#N)C(N)=O", "activation": "-7.61% (inactive)"}, {"molecule": "Cc1ccc(/C=C/C(=O)OCC(=O)NCc2ccc(Cl)cc2)o1", "activation": "-3.98% (inactive)"}, {"molecule": "CC(=O)OCCC(C)C", "activation": "-3.12% (inactive)"}, {"molecule": "NS(=O)(=O)c1ccc(NC(=O)COC(=O)c2c3c(nc4ccccc24)/C(=C\\c2ccc4c(c2)OCO4)CCC3)cc1", "activation": "62.8% (active)"}, {"molecule": "Cc1ccc2nc(/C(C#N)=C\\c3ccc(OC(=O)c4cccs4)cc3)[nH]c2c1", "activation": "21.8% (active)"}, {"molecule": "O=C(CSc1nnc2c(n1)[nH]c1ccccc12)NC1CCCCC1", "activation": "-3.41% (inactive)"}, {"molecule": "O=C1CCN(CCCc2ccccc2)CCN1CCO", "activation": "-5.68% (inactive)"}, {"molecule": "CC1CCC2(CC1)NC(=O)N(CC(=O)c1ccc3c(c1)OCO3)C2=O", "note": "(configuration not stated)", "activation": "-2.81% (inactive)"}, {"molecule": "COc1ccc(CCC(=O)OCC(=O)Nc2ccc(C)c(S(=O)(=O)N(C)C)c2)cc1", "activation": "-1.39% (inactive)"}, {"molecule": "CCN(CC)c1ccc(/C=N/NC(=O)CNC(=O)c2cccs2)cc1", "activation": "-4.5% (inactive)"}, {"molecule": "O=C(Cc1ccc(Cl)cc1)NC(=S)Nc1ccccc1O", "activation": "52.4% (active)"}, {"molecule": "CCOC(=O)N(Cc1ccccc1)C1CC1", "activation": "-2.66% (inactive)"}, {"molecule": "CC(NC(=O)Nc1ccccc1)c1ccccc1", "note": "(configuration not stated)", "activation": "-4.05% (inactive)"}, {"molecule": "COc1ccccc1N1CCN(C(=O)c2cn(-c3ccccc3)nc2-c2cccnc2)CC1", "activation": "0.62% (inactive)"}, {"molecule": "Cc1cccc(NC(=S)NCCc2ccc(Cl)cc2)c1C", "activation": "-5.48% (inactive)"}, {"molecule": "O=C(CCCN=C1NS(=O)(=O)c2ccccc21)OCC(=O)c1ccc(F)c(F)c1", "activation": "27% (active)"}, {"molecule": "Cc1ccc(-c2nn(-c3ccccc3)cc2C(=O)NC2CCC(O)CC2)cc1", "note": "(configuration not stated)", "activation": "0.01% (inactive)"}, {"molecule": "O=C1COc2ccc(C(=O)CSc3ccc(Br)cc3)cc2N1", "activation": "0.13% (inactive)"}, {"molecule": "NC(=O)C1CCN(C(=O)c2cn(-c3ccccc3)nc2-c2cccnc2)CC1", "activation": "-0.33% (inactive)"}, {"molecule": "Cc1noc(C)c1C(=O)NCC1COc2ccccc2O1", "note": "(configuration not stated)", "activation": "-2.12% (inactive)"}, {"molecule": "CCOc1ccc(Cn2nnc(C(=O)NCc3ccccc3)c2N)cc1", "activation": "41% (active)"}, {"molecule": "Cc1ccc(S(=O)(=O)Oc2ccc(/C=N/NC(=O)c3c(Cl)cnn3C)cc2)cc1", "activation": "-4.49% (inactive)"}, {"molecule": "O=C1C(=O)N(c2ccccc2)c2ccccc21", "activation": "13.1% (inactive)"}, {"molecule": "Cc1nc(C(F)(F)F)ccc1C(=O)N1CCC1(C)C(=O)NS(=O)(=O)c1ccccc1Cl", "note": "(configuration not stated)", "activation": "-0.92% (inactive)"}, {"molecule": "COC(=O)c1ccc(CSc2ccc3nnc(-c4ccccc4)n3n2)o1", "activation": "-7.9% (inactive)"}, {"molecule": "Cc1onc(-c2ccccc2)c1C(=O)NNC(=S)NC(=O)c1ccc(F)cc1", "activation": "70.4% (active)"}, {"molecule": "COc1cc(OC)c(N2CC(C(=O)Nc3cc(Cl)ccc3N3CCOCC3)CC2=O)cc1Cl", "note": "(configuration not stated)", "activation": "-5.02% (inactive)"}, {"molecule": "CCOc1ccc(C(=O)NC(C(=O)NCc2ccccn2)C(C)C)cc1", "note": "(configuration not stated)", "activation": "-5.01% (inactive)"}, {"molecule": "Nc1cc(=O)n(Cc2ccccc2)c(=O)n1Cc1ccccc1", "activation": "-2.41% (inactive)"}, {"molecule": "Cc1cc(O)ccc1-c1cc(C(=O)NCc2cc(C(F)(F)F)cc(C(F)(F)F)c2)[nH]n1", "activation": "16.9% (active)"}, {"molecule": "CC(=O)NC(CC(=O)Nc1nc(-c2ccccc2)c(C(C)=O)s1)c1ccccc1", "note": "(configuration not stated)", "activation": "-2.65% (inactive)"}, {"molecule": "Nc1c(C(=O)Nc2ccc3c(c2)OCCO3)nnn1Cc1ccccc1", "activation": "1.21% (inactive)"}, {"molecule": "COc1ccc(C(=O)NC(=S)NNC(=O)c2c(-c3ccccc3)noc2C)cc1", "activation": "44.6% (active)"}, {"molecule": "O=C(N=C1SC2CS(=O)(=O)CC2N1Cc1ccccc1)c1ccccc1", "note": "(configuration not stated)", "activation": "0.69% (inactive)"}, {"molecule": "Cc1ccc(-n2nc(C)c(/C=N/NC(=O)c3cccs3)c2Cl)cc1", "activation": "16.7% (active)"}, {"molecule": "Cc1ccccc1NC(=O)c1cc(S(=O)(=O)N2CCOCC2)cs1", "activation": "-2.94% (inactive)"}, {"molecule": "CC(=O)C[C@@H](O)CC(=O)[C@H]1OC(=O)CCCCCCc2ccccc21", "activation": "10.4% (inactive)"}, {"molecule": "CCN(CC)c1ccc(S(=O)(=O)N2CCOCC2)cc1NC(=O)CSc1cccc[n+]1[O-]", "activation": "-5.92% (inactive)"}, {"molecule": "Cc1ccc(NC2=C(Cl)C(=O)OC2OC(=O)c2ccccc2C)cc1", "note": "(configuration not stated)", "activation": "-9.26% (inactive)"}, {"molecule": "CCOCc1nnc(NC(=O)CCC2CCCCC2)s1", "activation": "-1.9% (inactive)"}, {"molecule": "Cn1cccc1C(=O)NNC(=O)COc1ccc(Br)cc1", "activation": "-2.51% (inactive)"}, {"molecule": "Cc1ccc(/C=N/NC(=O)C(NC(=O)c2ccccc2)c2n[nH]c(=O)c3ccccc23)cc1", "note": "(configuration not stated)", "activation": "-2.92% (inactive)"}, {"molecule": "COc1ccc(Cl)cc1NC(=O)CN(C)C(=O)CCCc1c[nH]c2ccccc12", "activation": "-1.46% (inactive)"}, {"molecule": "CCCc1cc(=O)[nH]c(SCC(=O)Nc2ccc(S(=O)(=O)N3CCCC3)cc2)n1", "activation": "-4.58% (inactive)"}, {"molecule": "CC1(C(=O)NS(=O)(=O)c2cccc(F)c2)CCN1C(=O)Cc1ccc(Cl)cc1Cl", "note": "(configuration not stated)", "activation": "-1.39% (inactive)"}, {"molecule": "CCOc1ccc(NS(=O)(=O)c2ccc(C(=O)NCC(c3ccccc3OC)N3CCCC3)cc2)cc1", "note": "(configuration not stated)", "activation": "22.7% (active)"}, {"molecule": "Cc1ccc(SCC(=O)Nc2nncs2)cc1", "activation": "0.6% (inactive)"}, {"molecule": "Cc1c(C(=O)NCc2ccc(C#N)cc2)sc(=O)n1Cc1ccc(C(=O)N(C)C)cc1", "activation": "-5.38% (inactive)"}, {"molecule": "Cc1ccc(N2C(=O)C3C4C=CC(CC4)C3C2=O)cc1Cl", "note": "(configuration not stated)", "activation": "-1.43% (inactive)"}, {"molecule": "O=C1c2ccccc2NC(c2ccccn2)N1NS(=O)(=O)c1ccccc1", "note": "(configuration not stated)", "activation": "0.48% (inactive)"}, {"molecule": "N#C/C(=C/c1ccc(N2CCCCC2)o1)C(=O)NCCc1c[nH]c2ccccc12", "activation": "28.4% (active)"}, {"molecule": "CCS(=O)(=O)n1nc(-c2ccccc2)nc1SCc1ccccc1", "activation": "-2.07% (inactive)"}, {"molecule": "O=C(OCC(=O)N1CCCCCC1)c1cccc(Cl)c1Cl", "activation": "-4.74% (inactive)"}, {"molecule": "CCOC(=O)N1CCN(C(=O)c2nn(-c3ccc(C)cc3)c(=O)c3c2c2ccccc2n3C)CC1", "activation": "-4.51% (inactive)"}, {"molecule": "CC1Cc2ccccc2N1CC(=O)Nc1ccc(S(N)(=O)=O)cc1", "note": "(configuration not stated)", "activation": "0.2% (inactive)"}, {"molecule": "CC(C)COC(=O)c1ccc(NC(=O)C2C3C=CC(C3)C2C(=O)O)cc1", "note": "(configuration not stated)", "activation": "-3% (inactive)"}, {"molecule": "O=C1CCN(CCc2ccccc2)CCN1CCOc1ccccc1", "activation": "-5.27% (inactive)"}, {"molecule": "FC(F)Oc1ccccc1C1CC(c2ccc(Br)s2)Nc2ncnn21", "note": "(configuration not stated)", "activation": "0.72% (inactive)"}, {"molecule": "COC(=O)c1ccc(CN2CCCC(C(=O)Nc3cccc(-n4cnnn4)c3)C2)cc1", "note": "(configuration not stated)", "activation": "37.4% (active)"}]}]}
